PubChem BioAssay
Where “and” joins values, the source holds several entries; their conditions need not be identical. Identical values can stand only once. Some compounds were tested as several samples or in several runs, with calls that do not always agree. Calls of active or inactive are those of the source. Cut-off read from the data, not from the text of the source: active = fold change permeability below about 0.7 or above about 1.3; inactive = in between.

Assay: compounds altering in vitro BBB leakiness – cell-based, FITC-avidin fluorescence, HTS, primary screen (AID 1963498); note: test concentration not given here
Details: brain endothelial barrier, actives lie on both sides
With C[C@]12CCC3C(CC[C@H]4C[C@H](O)CC[C@]34C)C1CC[C@@H]2C(=O)CO (some centres undefined) the fold change permeability was 1.1 (inactive).
In the case of CC(C)N(CCC(C(N)=O)(c1ccccc1)c1ccccn1)C(C)C (centres undefined), the fold change permeability is reported as 0.9 (inactive) and 1.3 (active).
In the case of O=C(O)Cc1cnc[nH]1, the fold change permeability is reported as 1 (inactive).
With C[N+]1(C)CCC(OC(=O)C(c2ccccc2)c2ccccc2)CC1 the fold change permeability was 1.6 (active).
In the case of COC(=O)[C@@H](N)CCCN=C(N)N[N+](=O)[O-], the fold change permeability is reported as 0.9 (inactive).
In the case of C[N+](C)(C)CC(=O)O, the fold change permeability is reported as 1 (inactive).
In the case of O=C[C@H](Cl)[C@@H](O)[C@H](O)[C@H](O)CO, the fold change permeability is reported as 1.1 (inactive).
For Cc1nccc2c1[nH]c1ccccc12, the fold change permeability was 1.2 (inactive).
For O=[N+]([O-])c1ccc2nc(N3CCNCC3)ccc2c1, the fold change permeability was 1 (inactive).
In the case of C#CCOC(=O)C1=CCCN(C)C1, the fold change permeability is reported as 1 (inactive).
For COc1ccc(Cc2nccc3cc(OC)c(OC)cc23)cc1OC, the fold change permeability was 1.2 (inactive).
For CCCN(CCC)CCc1ccc(O)c(O)c1, the fold change permeability was 0.8 (inactive).
With Cc1cccc(C)c1NC(=O)CN1CCCC1=O the fold change permeability was 1 (inactive).
For CC[C@@]1(O)C(=O)OCc2c1cc1n(c2=O)Cc2cc3ccccc3nc2-1, the fold change permeability was 1.4 (active).
With CN[C@@H]1C[C@@H](c2ccc(Cl)c(Cl)c2)c2ccccc21 the fold change permeability was 1.2 (inactive).
With CCC1(C2=NCCN2)Cc2ccccc2O1 (centres undefined) the fold change permeability was 1 (inactive).
With CC1OC(C[N+](C)(C)C)CC1O (centres undefined) the fold change permeability was 0.9 (inactive).
For COc1ccc(CCNCc2ccc(OC)c3ccccc23)cc1, the fold change permeability was 1.7 (active).
In the case of CC(Cc1ccc(OCC(=O)O)cc1)NCC(O)c1cccc(Cl)c1 (centres undefined), the fold change permeability is reported as 1 (inactive).
